Source: PubChem BioAssay AID876 (University of Pittsburgh Molecular Library Screening Center, 2007)
The list shows a part of the results. Active and inactive are the calls of the source. The rule behind the calls is not given here.

Experiment: redox cycling hydrogen peroxide generation, dose response, artefact control for Plk1 PBD inhibitor project, biochemical (AID 876)
Details: redox cycling H2O2 generation, DTT, counter-screen
In the case of `CCOC(=O)c1cc2n(c1N)-c1ccccc1C2=O`, the EC50 is reported as > 50 µM (inactive).
In the case of `Oc1ccc2ccc3cccc[n+]3c2c1`, the EC50 is reported as > 50 µM (inactive).
For `O=C(NCCc1ccccc1)/C(=C\c1ccc([N+](=O)[O-])cc1)NC(=O)c1ccccc1`, the EC50 was > 50 µM (inactive).
For `COc1ccc(Nc2oc(-c3ccccc3Cl)nc2C#N)cc1`, the EC50 was > 50 µM (inactive).
In the case of `CC1(C)CC(=O)C=C(NCc2ccncc2)C1`, the EC50 is reported as > 50 µM (inactive).
